PubChem BioAssay AID687001 (Broad Institute, 2013)
Results with a measured potency or affinity are listed apart.

Target: Protein S100-A4 (Homo sapiens) (UniProt P26447)
Assay: S100A4-myosin IIA binding inhibitor potency, dose response, biochemical, fluorescence polarization, cherry-picked hits (AID 687001);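 note: 0% = DMSO neutral control wells and -100% = TFP positive control wells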
Settings: FP, S100A4/TAMRA-myosin IIA peptide binding; series mostly up to 11 µM; activity change, negative = inhibition: at the top concentration;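 active = signal-lowering compounds whose fitted half-maximal concentration is at or below twice the top tested dose in every run; inconclusive = runs disagree, flat 30 to 70% inhibition, or poor curve fit; inactive = the rest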

Sequence of Protein S100-A4 (Homo sapiens) (P26447 whole entry, looked up): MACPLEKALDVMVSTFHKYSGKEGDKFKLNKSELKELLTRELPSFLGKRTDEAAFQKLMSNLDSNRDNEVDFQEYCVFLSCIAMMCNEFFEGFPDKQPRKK

Activity change, negative = inhibition, inactive:
CCc1ccc(CNC(=O)C2CCN(S(=O)(=O)N3CCC(C)CC3)CC2)cc1 2.94%
CCC(=O)N(C)C[C@H]1Oc2ncc(-c3ccc(C(=O)N(C)C)cc3)cc2C(=O)N([C@@H](C)CO)C[C@H]1C 3.86%
CCOC(=O)C1=C(C)N(C)C(=O)NC1c1cccc2ccccc12 (stereo not given) 13.3%
Nc1[nH]c(C(=O)c2ccccc2)c(-c2ccccc2C(F)(F)F)c1C(=O)NCc1cccc2ccccc12 7.4%
CC(C)C#Cc1ccc2c(c1)O[C@@H](CN(C)C(=O)NC(C)C)[C@H](C)CN([C@H](C)CO)S2(=O)=O 0.298%
CN(C)CC/C=C1/c2ccccc2COc2ccc(CC(=O)O)cc21 -4.99%
COCCn1c(SCC(=O)Nc2ccc(NC(C)=O)cc2)nc2ccccc2c1=O -1.93%
COc1ccc(C(CNC(=O)CNC(=O)c2ccc(F)cc2)N2CCCC2)cc1 (stereo not given) -0.057%
CC(NC(=O)COc1ccc(Br)cc1)C(=O)O (stereo not given) -4.84%
C[C@@H]1CN([C@H](C)CO)C(=O)c2ccccc2-c2ccccc2CO[C@H]1CN(C)C(=O)Oc1ccccc1 -2.82%
Cc1cc(C)c(NC(=O)CS(=O)CC(=O)NCCN2CCCCCC2)c(C)c1 (stereo not given) 2.36%
CC1CCCCC12NC(=O)N(CC(=O)OCC(=O)Nc1ccc(F)cc1[N+](=O)[O-])C2=O (stereo not given) -0.728%
O=C(c1ccc(Br)o1)N1CCC(Cc2ccccc2)CC1 -1.09%
Cc1ccc(NC(=O)CSc2ccc(-c3cccnc3)nn2)cc1 2.04%
CCOC(=O)[C@]12CCCC=C1N(Cc1ccccc1)C(=O)[C@H](CC(=O)NCCCN1CCCC1=O)C2 0.767%
O=C(NCCC1CCCCN1S(=O)(=O)c1ccccc1)C(=O)NCC1CCCO1 (stereo not given) -6.23%
CC(C)CC#Cc1ccc2c(c1)O[C@@H](CN(C)C(=O)Nc1ccccc1)[C@@H](C)CN([C@H](C)CO)S2(=O)=O 9.65%
C[C@H](CO)N1C[C@H](C)[C@H](CN(C)Cc2ccccc2)Oc2ccc(NS(=O)(=O)c3ccccc3)cc2CC1=O 3.85%
CCOCCn1ccc2c(OCC(=O)Nc3ccccc3OC)cccc2c1=O -2.76%
CC(NC(=O)COC(=O)c1cc([N+](=O)[O-])ccc1N1CCOCC1)c1ccc(F)cc1 (stereo not given) 7.4%
NS(=O)(=O)c1ccc(NCc2cnc3ccccc3c2)cc1 -3.85%
COC(=O)c1c(NC(=O)CN(C)CC(=O)Nc2ccc(C)cc2)sc2c1CCC(C)C2 (stereo not given) 2.13%
COc1cc2cnc(-c3ccccc3F)cc2cc1OC -1.06%
CCn1cc(CNC(=O)C2CCC(=O)N(CCc3cccc(F)c3)C2)cn1 (stereo not given) -4.76%
O=C(NCCOc1ccccc1)C1CCC(=O)N(CCCN2CCOCC2)C1 (stereo not given) -3.56%
